Results as given in PubChem BioAssay (NCI).
About 83,000 compounds went through this panel and 20% of them were active in at least one assay; those are over-represented in the sample as a whole.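 How to read the values: 0–100, growth inhibition (40 = 60% inhibited); 0, no net growth; -100 to 0, cell death (-40 = 40% of starting cells died; -100 = all dead).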 Unmarked numbers belong to inactive results. Active and inactive are the calls of the source.

Each compound was assayed on U251 CNS (assay: NCI-60 one-dose screen, 48 h (100 = growth as untreated, 0 = no growth, -100 = all killed)). Conditions: 10 µM unless noted.
Procedure: Growth inhibition of the U251 human tumor cell line is measured as a screen for anti-cancer activity. Cells are grown in 96 well plates and exposed to the test compound for 48 hours. Compounds are tested at a single concentration, which is 10^-5 M for most compounds. The reported endpoint is percent growth (GI% or GIPRCNT), where numbers from 0 - 100% represent growth inhibition, and numbers from -100% - 0 represent cell death. For example, a value of 40 represents 60% growth inhibition. A value of 0 means no net growth occurred over the course of the experiment. A value of -40 indicates 40% of cells at the beginning of the experiment died by the end of the experiment. A value of -100 means all cells are dead at the end of the experiment.
NCI-60 Human Tumor Cell Lines Screen was performed using the standard one-dose NCI protocol, which is described in more detail at https://dtp.cancer.gov/discovery_development/nci-60/default.htm.
Compounds with GIPRCNT values below 10 were considered active. Activity score was based on GIPRCNT using the following formula: […]
Score is 0 for GIPRCNT values of 100 or above, 50 for GIPRCNT values of 0, and 100 for GIPRCNT values of -100.

Compound	growth
Cc1ccccc1C1CC(=O)c2ccccc2C1C (stereo not given)	88.5%
Cc1cc(Nc2c3ccccc3nc3ccccc23)ccc1NS(C)(=O)=O	27.1%
CCOC(=O)C1C(=O)C=C(c2cc(OC)c(OC)c(OC)c2)CC1c1sc(N(C)Cc2ccccc2)nc1Cl (stereo not given)	87.8%
Clc1ccccc1CNc1c2ccccc2nc2ccccc12	23.2%
C=CCOc1ccc2c(C)cc(=O)oc2c1	89%
Cc1cccc(N=NC(=S)NNc2cccc(C)c2)c1	114%
CC1OC(n2c3ccccc3c3c4c(c5c6ccccc6[nH]c5c32)C(=O)N(CCN2CCOCC2)C4=O)CC(O)C1O (stereo not given)	10.4%
Clc1ccc(-c2cnc3c(-c4ccnc(N5CCNCC5)c4)cnn3c2)cc1	-58.1% (active)
O=C(/C=C/c1ccco1)c1ccccc1O	109%
COc1cccc(-c2nc3sccn3c2-c2ccnc(NCCN3CCCN(C)S3(=O)=O)n2)c1	99.9%
C=CCOC(=O)C1=C(C)NC2=C(C(=O)CCC2)C1c1ccc(F)cc1 (stereo not given)	97.8%
CCOC(=O)C1OC2(CCCC2)OC1C(=O)OCC (stereo not given)	109%
CCN(CC)Cc1cc(Nc2ccnc3ccc(OC)cc23)ccc1O	35%
CN1C2CCC1/C(=C\c1ccc(F)cc1)C(=O)/C2=C/c1ccc(F)cc1	16.2%
COc1ccc(C2=NNC(c3ccc(Oc4nc5c(c(=O)n(C)c(=O)n5C)n4C)c(OC)c3)C2)cc1 (stereo not given)	83.2%
CC(C)(C)OC(=O)N1CCCN(CCNc2nccc(-c3c(-c4cccc(O)c4)nc4sccn34)n2)S1(=O)=O	117%
CCN(CC)CCNC(=O)n1cc(-c2ccncc2)c(-c2ccc(Cl)c(OC)c2)n1	90.3%
CCn1c(=O)c(C(=O)NCCCO)c(O)c2ccccc21	98.1%
CCCCCCCCCCCC1=NC(C)(C)CN1C(C)C	37%
CCCCSc1ncnc2c1ncn2C1CCCCO1 (stereo not given)	99.9%

Compound	growth
NS(=O)(=O)c1ccc(CCn2c(SCC(=O)N/N=C/c3cc4ccccc4[nH]3)nc3ccccc3c2=O)cc1	30.6%
COc1ccc(C(=O)N2N=C(c3ccc(F)cc3)CC2c2cn(-c3ccccc3)nc2-c2ccccc2)cc1 (stereo not given)	30.6%
CC(C)CCC(=O)[C@@H](C)[C@H]1[C@@H](OC2OCC(O)C(O)C2NS(C)(=O)=O)C[C@H]2[C@@H]3CC=C4C[C@@H](O)CC[C@]4(C)[C@H]3CC[C@]12C (stereo not given in full)	5.29% (active)
COc1ccc(-c2nn(C(=O)NCCN(C)C)cc2-c2ccncc2)cc1Cl	31.1%
COc1ccc(C(=O)OC2C(OC3C(O)COC(O[C@H]4C[C@H]5[C@@H]6CC=C7C[C@@H](O)CC[C@]7(C)[C@H]6CC[C@]5(C)[C@H]4[C@H](C)C(=O)CCC(C)C)C3OC(N)=O)OCC(O)C2O)cc1 (stereo not given in full)	-53.3% (active)
O=C(/C=C/c1ccccc1)c1c[nH]c2ccccc2c1=O	11.6%
CC(C)c1cccc(C#N)c1	94.8%
O=C1NN(C(=O)c2ccccc2)C(c2ccc(Cl)c(Cl)c2)=C/C1=C\c1ccccc1[N+](=O)[O-]	14.7% [6.75 µM]
CCOC(=O)C1C(=O)C=C(c2ccccc2)CC1c1sc(N(C)Cc2ccccc2)nc1Cl (stereo not given)	92.7%
Brc1ccsc1Br	109%
CC(C)(C)c1ccc(C(=O)Nc2sc3cc(O)ccc3c2C(N)=O)cc1	77.5%
CC(C)OC1OC(OC(C)C)C(OC(C)C)OC1OC(C)C (stereo not given)	90.3%
CC(C)C/C=C/C=C/C(=O)N[C@@H](CC(N)=O)C(=O)N[C@@H]1C(=O)N[C@H](c2ccc(O)cc2)C(=O)N[C@H](CCCN)C(=O)N[C@H]([C@@H](C)O)C(=O)N[C@H](c2ccc(O)cc2)C(=O)N[C@H](c2ccc(O)cc2)C(=O)N[C@H]([C@H](C)O)C(=O)N[C@H](Cc2ccccc2)C(=O)N[C@H](CCCN)C(=O)N[C@H](c2ccc(O[C@H]3O[C@@H](CO)[C@@H](O)[C@@H](O)[C@H]3O[C@@H]3O[C@H](CO)[C@H](O)[C@H](O)[C@@H]3O)cc2)C(=O)N[C@H]([C@H](C)O)C(=O)N[C@H](c2ccc(O)cc2)C(=O)NCC(=O)N[C@H](CC(C)C)C(=O)N[C@H](C)C(=O)N[C@H](c2ccc(O)c(Cl)c2)C(=O)O[C@@H]1C(N)=O	-19% (active)
CN(C)CCNC(=O)n1cc(-c2ccncc2)c(-c2cc(O)cc(Cl)c2)n1	81.6%
CCCCCCCCCCCCNC(=O)N[C@H](C(=O)N[C@H]1/C=C/OCCNC(=O)/C=C/[C@H](C(C)C)NC1=O)C(C)C	43.2%
Oc1c(C(Nc2ccccc2Br)c2ccccc2)ccc2cccnc12 (stereo not given)	12.9%
CCN(C(=O)CCl)C(C)(C)C(SSSC(c1ccc(Cl)cc1)C(C)(C)N(CC)C(=O)CCl)c1ccc(Cl)cc1 (stereo not given)	63.5%
Cc1c(C(=O)Nc2ccccc2F)sc2c(=O)[nH]cnc12	89.7%
CCCCCCCCCCCCC1CCC(=O)O1 (stereo not given)	101%
Cc1ccc(OC2=C(C#N)C(=N)N3C(=NN2)Sc2c(C)ccc(C)c23)cc1	103%
